Results as given in PubChem BioAssay.

Test: probe aLefty2 binding to arrayed compounds – biochemical, biotinylated probe, 635/667 nm fluorescence, primary screen (AID 1094);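 further: score merges spot fluorescence near 667 nm with spot signal-to-noise ratio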
Conditions: small-molecule microarray, higher = more signal
With COCC(=C=CC[C@H](O)c1ccc(OCCO)cc1)CCO the composite z-score was 0.106. Molecule CCOC(=O)C[C@H]1[C@H](OC(=O)Cc2ccc3c(c2)OCO3)[C@@H](NC(=O)c2ccc3ccccc3n2)c2cc(OCCCO)ccc2N1C(=O)c1ccccc1 has a composite z-score of 0.0209. For COc1ccc([Si](C)(C)[C@@H]2[C@@H](CC(=O)N3CCC[C@H]3CO)O[C@]3(C(=O)N(Cc4cccc(N5C(=O)COc6ccccc65)c4)c4ccccc43)[C@H]2C)cc1, the composite z-score was -0.0198. With COc1ccc(CCNC(=O)[C@@H]2c3ccccc3C(=O)N(C3CCCCC3)[C@H]2c2ccc(CO)cc2)cc1 the composite z-score was -0.0671. Work on NCCCCCNC(=O)[C@@H]1C[C@@H]2C(=O)N[C@@H](CCCCN)C(=O)N2[C@@H]1c1ccc(O)cc1 yielded a composite z-score of 0.303. Molecule NC(=O)[C@H]1[C@@H]2C(=O)O[C@@H](c3ccccc3)[C@@H](c3ccccc3)N2[C@@H](c2ccc(OCCO)cc2)[C@]12C(=O)Nc1ccc(C#CCCO)cc12 has a composite z-score of -0.0636. In the case of CCCCC(O)C1C=CC2C(=O)N(C)C(=O)C2N1N(c1ccccc1)c1ccccc1 (configuration not stated), the composite z-score was -0.0441. Molecule CCCC[C@@H](O)C1=C(COC)C[C@H]2C(=O)N(C)C(=O)[C@H]2[C@H]1CO has a composite z-score of -0.353. C=C(COC)/C(=C/C[C@H](OC(=O)c1ccncc1)c1ccccc1OCCO)c1cc(C(=O)OC)ccc1OC showed a composite z-score of -0.157. Molecule COC(=O)C1(CC(C)C)C=C2C(=C(c3ccccc3)C(=O)C2C)CN1 (configuration not stated) has a composite z-score of 1.1. Work on CCOc1cc(C(O)C2C=CC3C(=O)NC(=O)C3N2Nc2ccc(Cl)cc2Cl)ccc1O (configuration not stated) yielded a composite z-score of 0.0717. For Cc1ccc(S[C@]2(C(=O)NC(C)C)CC(=O)N(Cc3cc(C(F)(F)F)cc(C(F)(F)F)c3)[C@@H]2c2ccc(CO)cc2)cc1, the composite z-score was -0.117.
